Experimental findings from the supplement of paper PMC12632987 are described below.

Whole data set: some 2,300 sequences, median “median log2 fold change of GCK-ALFA target abundance (FLAG IP / Myc IP barcode read proportion)” near 0.095, cut for the lowest 2% near -0.47. Only a selection was taken, and the lowest values are over-represented in it overall.

To fix the notation:
B1: LC3A_59_2012 (protein)
chain: REEVREWVEKIYEAYDDVEKFYELVKKAYEELKKKYSDEELLKLVKEEVERLIKEGKDPRKMKAIYESFKAVIEIKDEEKQKEEIRLIILESEIEEIDEE
B2: LC3A_3_1808 (protein)
chain: MEERLEEVIKLLKEAGHSEETIKAFLEAAEALKEKGYEEALETLLELARELVDLPSELLLEMFEDVLELVETSDDSEEEITERIREIASTYRHEAEIEEL
B3: LC3A_132_320 (protein)
chain: MEEKARRIREEILRLIEEAEENIDDLEKVEELVEEIRELARRAEEELTPEQVAEIFEEAAEKADEVSLKADEEGKEDVALLMDGLSVELAALSIRAEEKI
B4: LC3A_free_2_2172 (protein)
chain: MKYRVIIDALGKPEGIAKLVKTLVDLGIEVEVTTEDGTKMTATKETVEEVVKYLLSKKEEIYVELEAVTDKEKADKALDELEKVAEETGISYIVSIEELE
B5: LC3A_28_689 (protein)
chain: NYIEELKKKAEEILEEAAAKGEEAYIEIDFERPITPEEVEEIMDKLEEYIKKYKLKKVNIVINILSENQSQETIDTIMDKAEELEKRIPNVTVIIALPEN
B6: LC3A_3_1500 (protein)
chain: LEEAVERLLEALREAGVSEADIAEARELLEKAREYLTEESIEAITETVRRLAHLPPRLVAAAVLTLLETILEKKLNDEEVKEKAELLAETAESFAESDER
B7: LC3A_28_698 (protein)
chain: SRVDEDIERARKIAEEAIAKGEDALIELTIRPDTTAEDVDRILATIRELAEKMSKTGKLYVVVDVESGVDQANIDRIADELDKLMEEIPNLTAVIALDED
B8: LC3A_141_369 (protein)
chain: KTVTLKLELKNSSLDEVIEKMEELEEEVLKAYEELGGGKVKVTVTLTFKNSKTGETTVIKEEFEADKEELEMLLEGVLIEAASYRLTENADITVTVTLEA
B9: LC3A_28_725 (protein)
chain: NELEESIEKALKKAKELAEKGKSDVIEITIPGNATQEDIEKVIKALEEIAEIVKDLESVSIVIDVEGGVKQEHIDKLADKAEEIEKKYPNVTVIIALDED
B10: LC3A_free_0_2099 (protein)
chain: MTTVVEVLGIIDNENDKEAAEAIAEELKKLGKKLSEEKGWKVTVELKKVNGSYVITVTIEGKGMSIEEGLEIADEIADKIERLAKEHGVEVTIYTSVYEE
B11: LC3A_28_944 (protein)
chain: MTIEEEIEKALKEAKEAKAKKEPAVITITVKGDATEEEIEKVIETIKEIAELLKDIKGSAIIVDVEKGVKEEHINKLLDTLDEIEKKYPNISAIMALDED
B12: LC3A_28_943 (protein)
chain: MSIEEDIEAALKEAKEAKKKGEPAVITITVKGTATQEEVDAVIKTIKEIAELLKDIKGSAIIVDIEAGVAQEHVDALMDTLDEIEKKYPNINAIAALDED
B13: LC3A_3_1778 (protein)
chain: ADELIEELLEALREAGKSEETIEAAREVAERLRERGFDEALETFVREMRRLLDVPDDILLDMLEEVLELLETEDLSEEEVIERIEELARLARAEAEIEEL
B14: LC3A_132_256 (protein)
chain: SEELYERFLEEAKELIDKIVDALKAGKDPSPYIKELDELAEEAAEKLSLEELERLVEEAEEYAEERFAERLDPNDPEARRALDIVEMILDSALIEAELRA
B15: LC3A_132_258 (protein)
chain: SEEKKEEFLEKFKELIDKIVEALQAGQDPSPYLKELDELAEEAAEELSLEELEELVEEAEKYARERFAERLDPNDPEARRTLLIVEMILDSALIESELRA
B16: LC3A_28_714 (protein)
chain: SPLEESIKKALEEAKEAAKKGEEAVIEIKVEGEITEEETEKVQKAIEEIAEITKDLKSTTIIVDVDGKVPQEHINKILDKGEEVEKKYPNVTVIFALDEN
B17: LC3A_free_0_2103 (protein)
chain: SVTVVEVVAISKEKWSEEKAKKLKEAAEKLAKELEEKYGMETEVKLEEIDGRQVLTIKAKKEGMSIDEGLEIADYIADHLEEKAKELGVEVEIYESVYEE
B18: LC3A_3_1781 (protein)
chain: AEARIAELLAALEAAGASPETIAAVRAAAEALRARGYEEALATFVEEMRRLLGLPDEIRLAFAQEVLRLIEENDLSEEELTEEIRRLARLARLEAEIEEL
B19: LC3A_free_8_2489 (protein)
chain: KSQELANLASDLLDELEEEVEKKAKELGASELDILDLSLLIGSTIAEAYSLSDESPEKIIEAVREGLEELIERAKEISEELAKKVKELSEKILKELEEKA
B20: LC3A_3_1366 (protein)
chain: MEEKIEELLEYLKKEGKSEETLEAVRKTLEALIEKGYEEAAETFIELMKKLSHLPDELLLDFAKEVLEKVENEDLSEEELIEFIKEEAKIAENEAEIIEL
B21: LC3A_28_772 (protein)
chain: MDIKENAAKAIAEAKAAAAAGEEAVIEIKVPDGATEEDIEIVIKALEEIAEITKDMKSISVVIDVDGGVKQEHLDKLAKAAEEIEEKYPNVTVIIALDEN
B22: LC3A_free_39_2201 (protein)
chain: SEEEFEKYKEELLKLAEKEGEEALKEAKELLKEIEGNVNLAKTVLEEVKRAVEEGADVLELLKELLKLVKELKKEGKSEEEIIKEMKAKADVIINLIPID
B23: LC3A_28_1312 (protein)
chain: SKLKKQFEEAIKEVEAAAAAGEPVVVTIDITAEEAEKELEEILKLLEELAKVASKAPGATIIIDVDEDVKPENLKKIAEKAEELEKKYPNVTVIIAIEDK
B24: LC3A_127_171 (protein)
chain: ELEELLEEALEVAEELSELLEEEDYDFEEIEELTRELLELAKKILELDPRAEDALETAEEMLELLEEMKEADEAEQKELKEHLLMLTEGLIIELLGLQLK
B25: LC3A_free_39_2287 (protein)
chain: SEEELEEAVERLEELLEEIEGVSEEEKEIILEAARESLEMAKAILEALEELRRLGGDVAEAAREIAALIRELRAAGASLEERTAAVIEKARDLVNLIPID
B26: LC3A_132_291 (protein)
chain: QQEKAEELKKEIKEIVEEMKENIDDEEKVRKLLEELEKLMKRAEKELSPELLAEVFEELSELLEELSEEFDEAGKEDLALEADSLAIEAASLALRAKEKI
B27: LC3A_127_206 (protein)
chain: KEKELLKKAEKLAEKAEEAVDKIPKEGEKAREEAIKLLEELAKLLKQIPSLKEALEDTEQAIKLLKETAKLSPAEREETIEQISQIISGILIEIESELLK
B28: LC3A_free_46_2354 (protein)
chain: VEAKIEVDLLHEDEEVLKKAVEAIKEAAKKIAKKYGLKVEIKEKIEKLPDGSYFAEIEITLKGEDKETLEKAVNELINEIDEIAKKYDVAAIISYEIIEK

This test addresses MAP1LC3A, Q9H492. The test can be described thus: median log2 fold change of GCK-ALFA target abundance (FLAG IP / Myc IP barcode read proportion) (log2 ratio); each designed protein is fused to an ALFA-tag nanobody in HEK293 cells to bring the named protein to FLAG-tagged glucokinase (GCK); Myc marks an untargeted standard; higher = target protein stabilised (more abundant). To be noted: target protein: 3xFLAG-MCP-GCK-ALFA reporter; HEK293 landing pad (RPLP). The essentials: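 An ALFA-nanobody-fused binder library was recombined into HEK293 landing-pad cells and induced with 2 μg mL^−1 doxycycline. Cells were transfected with a plasmid expressing a FLAG-tagged target and a Myc-tagged standard. After 48 h, lysates underwent anti-FLAG and anti-Myc immunoprecipitation, and circular RNA barcodes were reverse transcribed, amplified and sequenced. Target abundance is the per-binder median log2 ratio of FLAG to Myc barcode read proportions. Barcodes needed ≥10^−7 proportion in both replicates, binders ≥3 barcodes per replicate, and a 10^−6 pseudocount was added; the two replicates were pooled.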
As for B1, the “median log2 fold change” value is 0.156. Regarding B2, the “median log2 fold change” value turned out to be 0.0777. Next, B3: 0.104; B4: -8.53e-05.

Regarding B5, the “median log2 fold change” value was -0.0908. Turning to B6, the “median log2 fold change” value was 0.0772. Take B7: the “median log2 fold change” value is -0.304. Next, B8: -0.618; B9: 0.164; B10: -0.379. Next, B11: -0.897; B12: -0.355.

Turning to B13, the “median log2 fold change” value is -0.0575.

For B14, the “median log2 fold change” value was -0.217. Next, B15: -0.582; B16: 0.219; B17: 0.15. Next, B18: 0.24; B19: 0.0352. Next, B20: 0.0931. On to B21, for which the “median log2 fold change” value amounted to 0.202. B22: the “median log2 fold change” value worked out at 0.451. Next, B23: -0.0764; B24: -0.77; B25: 0.257. For B26, the “median log2 fold change” value was -0.27. Next, B27: 0.148; B28: -1.38e-07.
